# An excerpt weighted towards active compounds, which were near 11% of everything screened.
# 3T3 cytotox: Cytotoxic Profiling in NIH 3T3 Cell Line of Diverse Libraries Using Quantitative High-Throughput Screening | NIH 3T3 viability, CellTiter-Glo ATP luminescence, 48-72 h | Potency, µM (series often up to 96.7 µM), without a hit: at the top dose activity change, negative = cytotoxicity, usual class: inhibitors | hit rate 4.3% among 94,000; further: on the % scale 0 is the no-effect control and ±100 the full control effect; nearly all actives have a fitted effect of over 55% in size
#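 ATP-dependent luminescence (CellTiter-Glo) served as the viability signal for NIH 3T3 cells treated with compound for 48 or 72 hr at 37 °C.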
# FLuc inh-1: Firefly luciferase inhibition profiling of diverse chemical library using quantitative high-throughput screening | AID 1347043, 2019 | Potency, µM (series often up to 115 µM), hits mostly inhibitors | purified P. pyralis luciferase, luminescence, biochemical | hit rate 2.5% among 76,000 | Luciferin 4-monooxygenase (Photinus pyralis), P08659; further: on the % scale 0 is the no-effect control and ±100 the full control effect; nearly all actives have a fitted effect of over 65% in size
# Target sequence (P08659 whole entry, looked up): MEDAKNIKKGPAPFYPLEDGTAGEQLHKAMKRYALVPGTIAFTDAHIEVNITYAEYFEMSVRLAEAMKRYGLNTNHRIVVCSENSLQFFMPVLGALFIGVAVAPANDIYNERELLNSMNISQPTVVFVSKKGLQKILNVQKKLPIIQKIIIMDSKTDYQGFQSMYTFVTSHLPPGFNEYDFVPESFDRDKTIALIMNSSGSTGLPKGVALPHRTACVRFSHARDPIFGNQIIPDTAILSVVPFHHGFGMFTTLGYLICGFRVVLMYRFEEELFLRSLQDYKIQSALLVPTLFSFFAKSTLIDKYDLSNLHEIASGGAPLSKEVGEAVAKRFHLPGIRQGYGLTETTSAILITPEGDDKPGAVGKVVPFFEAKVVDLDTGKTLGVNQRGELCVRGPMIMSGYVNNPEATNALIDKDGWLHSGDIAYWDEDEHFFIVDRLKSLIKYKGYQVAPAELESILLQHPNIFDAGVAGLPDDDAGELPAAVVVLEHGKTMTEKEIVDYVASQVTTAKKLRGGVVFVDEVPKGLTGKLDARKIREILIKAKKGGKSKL
#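 Luminescence read by CCD imager after adding enzyme (10nM final) to wells holding compound, titrated in qHTS. Substrates 10uM each D-luciferin and ATP; buffer 50mM Tris acetate pH 7.5, 10mM Mg acetate, Tween-20, BSA.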
# NPR1 antag: Natriuretic polypeptide receptor (hNpr1) antagonism - Primary qHTS; hit rate 1.6% among 76,000; AID 1347048, 2019; Atrial natriuretic peptide receptor 1 (Homo sapiens), P16066; HEK293 hNpr1 GloSensor cGMP, ANP-stimulated luminescence; Potency, µM (doses to about 46.3 µM), for inactives: at the top dose activity change, negative = inhibition, most hits filed as inhibitors; calls by dose curve; further: on the % scale 0 is the no-effect control and ±100 the full control effect; nearly all actives have a fitted effect of over 60% in size
#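 HEK293 cells stably expressing human Npr1 and cGMP GloSensor pGS-40F, loaded 2 h with 2% GloSensor reagent, given compound 30 min at room temperature. Luminescence read before and 20 min after 0.1 nM hNppA.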
# HEK293 tox: Cytotoxic Profiling in HEK 293 Cell Line of Diverse Libraries Using Quantitative High-Throughput Screening | HEK 293 viability, ATP luminescence (CellTiter-Glo), 48-72 h | Potency, µM (top dose mostly 115 µM), for inactives: at the highest dose activity change, negative = cytotoxicity, usual class: inhibitors | hit rate 6.6% among 94,000 | AID 1345083, 2018; further: on the % scale 0 is the no-effect control and ±100 the full control effect; nearly all actives have a fitted effect of over 60% in size
#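 qHTS cytotoxicity; HEK 293, 250 cells/well; compound pinned; 48 or 72 hr, 37 degree Celsius, 5% CO2, 95% humidity; CellTiter-Glo, 10 min RT; luminescence (ATP).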
# FLuc SDR no ATP: Firefly luciferase (FLuc-C-HiBiT) SDR gain of signal screen - without ATP; shares compounds with FLuc inh-1; Purified FLuc-C-HiBiT, Nano-Glo HiBiT luminescence, no ATP; Potency, µM (series often up to 32.7 µM), for inactives: at the highest dose activation (signal gain), actives largely listed as activators; hit rate 7.8% among 1,300; further: nearly all actives have a fitted effect of over 55% in size
# FLuc SDR ATP: Firefly luciferase (FLuc-C-HiBiT) SDR gain of signal screen - plus ATP | shares compounds with FLuc inh-1 | hit rate 8.7% among 1,300 | Potency, µM (doses to about 32.7 µM), for inactives: at the top dose activation (gain of signal), actives largely listed as activators | purified FLuc-C-HiBiT + ATP, HiBiT complementation luminescence;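 further: signal reports ligand binding via conformational change of the enzyme rather than luciferase catalysis; % of control where 0% means no effect; nearly all actives have a fitted effect of over 55% in size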
# FLuc inh-2: Firefly luciferase (FLuc-C-HiBiT) enzymatic inhibition screen - Functional assay; shares compounds with FLuc inh-1; purified FLuc-C-HiBiT enzyme, luciferin luminescence; Potency, µM (series often up to 32.7 µM), inactives show top-dose activity change, negative = inhibition, usual class: inhibitors; hit rate 42% among 1,300; AID 1963320, 2024; further: on the % scale 0 is the no-effect control and ±100 the full control effect; nearly all actives have a fitted effect of over 70% in size
# Numbers without * were called inactive; i = inactive; ? = inconclusive; nt = not tested or not shown; [ ] = dose if it differs, or a comment. Unless noted, the call rests on the fitted dose curve; in most records, active means well fitted curve in the direction sought with a large enough effect; inconclusive means small, poorly fitted or top-dose-only effect, or another doubt; inactive means no such curve, though single readings can be large; an effect the other way counts as inactive or inconclusive. Potency means the concentration at half of the fitted maximal effect.
SMILES,3T3 cytotox,FLuc inh-1,NPR1 antag,HEK293 tox,FLuc SDR no ATP,FLuc SDR ATP,FLuc inh-2
O=C(Nc1ccccc1-c1nc2ccccc2s1)c1ccccc1F,nt,nt,nt,nt,10.4%,8.8%,-5.5%
COc1ccc(C(=O)N2C[C@@H]3C[C@H](C2)c2ccc(NS(=O)(=O)c4ccc(NC(C)=O)cc4)c(=O)n2C3)cc1,-11.3%,i,0.7%,-6.8%,nt,nt,nt
C[S+](=O)([O-])CCn1ncc2cc(OCc3cccc(-c4cccc(O)c4)c3)ccc21,?,3.98µM*,?,70.8µM*,24.7%[49.3 µM],15.5%[49.3 µM],?
CCc1ccc(-n2nc(CO)c(C(=O)NC)n2)cc1,nt,nt,nt,nt,?,18.9%,?
COc1cc(NC(=O)c2ccc(-c3ncn[nH]3)cc2)ccc1NC(=O)C(C)(C)C,?,11.2µM*,-13.6%,25.1µM*,18.2%,11.9%,?
N#Cc1ccc(C(=O)NC2CCN(C(=O)N3CC4CC(C3)[C@H]3CCCC(=O)N3C4)CC2)cc1 (some centres undefined),i,i,1.7%,1.3%,nt,nt,nt
CC(=O)NCCNC(=O)c1ccc2c(=O)n(CCc3ccccc3)c(=O)[nH]c2c1,nt,nt,nt,nt,9.9%,13.6%,?
c1ccc(CNc2cc3c(cn2)CN(Cc2cccnc2)CCN3)cc1,-68.2%[138 µM],i,-13.1%[70.6 µM],-66.1%[172 µM],nt,nt,nt
COc1ccc(C(=O)Nc2ccccc2-c2nc3ccccc3s2)c(OC)c1,nt,nt,nt,nt,12.2%,7.4%,-5.6%
Cc1ccc(C2Cn3nnc(C(=O)N4CCC(C(=O)NCc5ccncc5)CC4)c3CO2)cc1 (centres undefined),-28.6%,14.1µM*,-3.5%,1.0%,7.4%,?,?
CC1(c2ccccc2)N(Cc2ccc(O)cc2)C(=O)OC12CCN(C(=O)Cc1ccccc1)CC2 (centres undefined),?,i,1.3%,?,nt,nt,nt
CCNC(=O)N1CC(C(=O)NCc2ccccc2)CC(c2ccc(F)c(C)c2)C1 (centres undefined),?,i,?,?,nt,nt,nt
CCNC(=O)C1C(c2cccc(NC(=O)c3ccc(C)cc3)c2)OC(=O)N1Cc1ccc(F)cc1 (centres undefined),?,2.24µM*,11.2µM*,?,16.5%,1.57µM*,1.76µM*
CC(=O)N[C@@H]1C=C[C@@H](c2c(C)nn(-c3ccc(C(F)(F)F)cc3)c2C)C1,89.1µM*,14.1µM*,?,79.4µM*,16.2%[49.3 µM],?,?
Brc1ccccc1-n1ncc2c1ncn1nc(Cc3ccccc3)nc21,nt,nt,nt,nt,15.6%,10.4%,-10.7%
COc1ccc(-c2nnc(SC(C)C(=O)O)o2)cc1 (centres undefined),nt,nt,nt,nt,?,?,?
CCN1c2cc(C(=O)Nc3ccc(Br)c(C)c3)ccc2C(=O)N2CCCC21 (centres undefined),-19.9%,i,0.0%,?,nt,nt,nt
COc1ccc(-c2nc3ccc(NS(C)(=O)=O)cc3o2)cc1,nt,nt,nt,nt,18.8%,14.7%,?
COc1ccc(CN(C(=O)c2cc3ccccc3oc2=O)C2CCS(=O)(=O)C2)cc1OC (centres undefined),nt,nt,nt,nt,19.6%,?,-16.6%
COc1ccc(CC(=O)N[C@H]2CCOC[C@H]2C2CCOCC2)c(OC)c1,-0.4%,i,2.4%,i,nt,nt,nt
COc1ccc(-c2nc(-c3cccc(C(=O)O)c3)no2)cc1,nt,nt,nt,nt,1.11µM*,0.0031µM*,0.0025µM*
COc1ccc(C(=O)Nc2cccc(-c3nc4ccccc4s3)c2)cc1,nt,nt,nt,nt,13.6%,9.2%,-15.1%
CCS(=O)(=O)c1ccc2oc([C@H]3CCN(Cc4c[nH]c5ccccc45)C3)nc2c1,?,i,-9.7%[70.6 µM],?,nt,nt,nt
Cc1ncccc1C(=O)N1CCCCCCN(C)C(=O)[C@@H]2CCC[C@@H]21,0.5%,i,-2.0%,-0.2%,nt,nt,nt
COc1cccc(CNC(=O)C2CCN(C(=O)c3nnn4c3COC(c3ccc(C)cc3)C4)CC2)c1 (centres undefined),-5.4%,?,-0.3%,-23.2%,nt,nt,nt
SMILES,3T3 cytotox,FLuc inh-1,NPR1 antag,HEK293 tox,FLuc SDR no ATP,FLuc SDR ATP,FLuc inh-2
CCn1ncc(NC(=O)Cn2ncc3cc(-c4ccc(N(C)C)cc4)ccc32)n1,?,0.251µM*,?,?,?,?,0.785µM*
COc1ccc(-c2cn3c(n2)CO[C@@H](CNC2CCOCC2)C3)cc1,-11.8%[138 µM],i,2.6%[70.6 µM],-7.0%[172 µM],nt,nt,nt
Cc1ccc(-c2cc3c(=O)n(CCNC(=O)c4ccc(N(C)C)cc4)ccn3n2)c(C)c1,-16.5%,2.51µM*,-17.7%,?,19.8%,14.0%,?
O=C(c1ccc2oc(-c3cccc(F)c3)nc2c1)N1CCCCC1CCO (centres undefined),?,14.1µM*,-20.6%,?,18.4%,15.7%,?
O=C(C1CC1)N1CCCN(c2ccc3nnc(-c4ccccc4)n3n2)CC1,-7.8%,nt,nt,i,nt,nt,nt
COc1ccc(NC(=O)N2CCc3c(C(=O)NCCN4CCCCCC4)cccc32)cc1,-23.1%,1.58µM*,10µM*,?,?,0.785µM*,0.556µM*
CC(C)(C)c1ccc(C(=O)Nc2ccc(C(O)[C@H]3COCC(=O)N3Cc3ccccc3)cc2)cc1 (some centres undefined),22.4µM*,11.2µM*,?,?,15.2%,10.4%,-15.1%
CCOc1cc(C(=O)Nc2ccc(-c3nc4ccccc4s3)cc2Cl)cc(OCC)c1OCC,nt,nt,nt,nt,16.7%,12.4%,?
Cc1ccccc1-c1[nH]nc2ncc(-c3cnn(C)c3)nc12,?,i,1.3%[70.6 µM],?,nt,nt,nt
CCOC(=O)c1ccc(NC(=O)c2csc3c2CCCC3)cc1,nt,nt,nt,nt,15.6%,10.9%,?
O=C(Nc1cccc(-c2nc3ccccc3s2)c1)c1cc2ccccc2oc1=O,nt,nt,nt,nt,13.8%,9.9%,-8.8%
Cc1ccc(NC(=O)N2CCCC(c3noc(COc4ccccc4)n3)C2)cc1C (centres undefined),?,3.98µM*,-16.7%,?,24.8%,16.3%,8.81µM*
CCOc1ccc(C(=O)NC2CCN(c3cc(-c4ccccc4)[nH]n3)CC2)cc1,-24.0%,i,-18.1%,-40.5%,nt,nt,nt
O=C(NC1CCCCCC1)C1CCCCN1Cc1ccc(-c2ccsc2)cc1 (centres undefined),-34.2%,nt,nt,?,nt,nt,nt
OC1CN(Cc2ccc(-c3cnc4c(OCc5ccccc5)nccn34)cc2)C1,89.1µM*,5.01µM*,-27.4%[70.6 µM],?,25.9%[49.3 µM],?,?
COc1cc(OC)c(NC(=O)Cn2c(SCc3ccccc3F)nc3cccnc32)cc1Cl,nt,nt,nt,nt,18.4%,12.4%,-8.2%

# From PubChem BioAssay
